From PubChem
G9a block – qHTS Assay for Inhibitors of Histone Lysine Methyltransferase G9a; Potency, µM (highest dose often 102 µM), without a hit: at the top dose activity, negative = inhibition, hits mostly inhibitors; actives 8.8% (n = 350,000); G9a H3K9 monomethylation, AlphaScreen, 2 h; Histone-lysine N-methyltransferase EHMT2 (Homo sapiens), Q96KQ7; also: potency is read from the fitted curve at half-maximal effect; % is scaled to controls: 0 for no effect and ±100 for the full control effect; nearly all actives have a fitted effect of over 75% in size
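Signal arises when biotinylated H3K9 peptide, once monomethylated, bridges streptavidin donor and antibody-captured acceptor beads. Enzyme at 20 nM was preincubated 15 min with test compounds; peptide 500 nM and SAM 20 uM then reacted for 2 h.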
JMJD2A Tudor – qHTS Assay for Inhibitors of JMJD2A-Tudor Domain. actives 4.4% (n = 390,000). Lysine-specific demethylase 4A (Homo sapiens), O75164. AlphaScreen JMJD2A-Tudor / H3K4me3 peptide binding. AID 504339, 2011. Potency, µM (top dose mostly 114 µM), for inactives: at the highest dose activity change, negative = inhibition, hits mostly inhibitors; also: potency is read from the fitted curve at half-maximal effect; % is scaled to controls: 0 for no effect and ±100 for the full control effect; nearly all actives have a fitted effect of over 50% in size
Six1-Eya2 blk – qHTS Assay for Inhibitors of the Six1/Eya2 Interaction; Homeobox protein SIX1 (Homo sapiens) + Protein phosphatase EYA2 (Homo sapiens), …; AlphaScreen GST-Six1/His-Eya2 binding, biochemical; stronger effect = lower value; activity change, % (test concentration not listed); actives 0.56% (n = 360,000); AID 651725, 2012; in the data active = activity change below about -65%; inconclusive = mostly about -30% to -63%; also: % is scaled to controls: 0 for no effect and ±100 for the full control effect
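Compounds are tested against tagged Six1 and Eya2 proteins bridged by glutathione donor and nickel acceptor beads; after a one-hour incubation at 37 °C without light, AlphaScreen emission is recorded.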
HP1b chromo inh – HTS for Inhibitors of HP1-beta Chromodomain Interactions with Methylated Histone Tails; AID 540317, 2011; AlphaScreen HP1-beta / biotin-H3K9me3 peptide binding; Potency, µM (titrated, usually from 114 µM), for the others: top-dose activity change, negative = inhibition, most hits filed as inhibitors; actives 0.56% (n = 390,000); Chromobox protein homolog 1 (Homo sapiens), P83916; also: potency is read from the fitted curve at half-maximal effect; nearly all actives have a fitted effect of over 70% in size
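HP1-beta protein (50 nM final) preincubated 30 min at room temperature with biotinylated H3(1-18)K9me3 peptide (50 nM) in PBS pH 7.4, 0.01% Tween-20, then compound added for 30 min. AlphaScreen streptavidin donor/nickel chelate acceptor beads (10 ug/mL final), 30 min dark, luminescence read.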
CtBP-E1A inh – qHTS Assay for Inhibitors of the CtBP/E1A Interaction. activity change, % (no concentration beside the values). CtBP / adenovirus E1A interaction (AlphaScreen). actives 0.49% (n = 340,000). AlphaScreen GST-E1A/His-CtBP binding, 1536-well; stronger effect = lower value; in the data active = activity change below about -65%; inconclusive = mostly about -30% to -63%; also: % is scaled to controls: 0 for no effect and ±100 for the full control effect
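AlphaScreen with 125 nM GST-E1A and 125 nM His-CtBP (5X stocks) in Tris pH 8.0, 300 mM NaCl, BSA, Tween 20, TCEP. Compounds preincubated 2 h at 37 deg C, then glutathione donor/nickel acceptor beads added for 1 h at 37 deg C in dark.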
BAZ2B inh – qHTS Assay for Inhibitors of BAZ2B. Bromodomain adjacent to zinc finger domain protein 2B (Homo sapiens), Q9UIF8. AlphaScreen BAZ2B-H3K14Ac peptide displacement. Potency, µM (series often up to 114 µM), without a hit: at the highest dose activity change, negative = inhibition, most hits filed as inhibitors. actives 4.4% (n = 360,000). AID 504333, 2011; also: potency is read from the fitted curve at half-maximal effect; % is scaled to controls: 0 for no effect and ±100 for the full control effect; nearly all actives have a fitted effect of over 60% in size
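AlphaScreen displacement of biotin-H3(5-23)K14Ac peptide (50 nM final) from BAZ2B (50 nM final) in PBS pH 7.4, 0.01% Tween-20; complex preformed 30 min RT, then compounds (top 110 uM) 30 min RT, beads 20 min dark.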
Numbers without * were called inactive; ? = inconclusive; . = not tested or not shown; ! = a repeat was not active; [ ] = another dose, or the depositor's remark. Compounds with a hit are over-represented: about 10% of the library has one in this group of screens. Unless noted, calls follow the shape of the dose curve; as a rule, active = well fitted inhibition curve with a large enough effect; inconclusive = small, poorly fitted or top-dose-only effect; inactive = no such curve, though single readings can be large or run the other way.

SMILES	G9a block	JMJD2A Tudor	Six1-Eya2 blk	HP1b chromo inh	CtBP-E1A inh	BAZ2B inh
CN(C)c1ccc(N2CC(C)(C)C2=O)cc1	10µM*	-26.6%	-20.5	-18.1%	-7.7	-21.7%
Cc1onc(-c2c(F)cccc2Cl)c1C(=O)NCc1ccco1	-18.4%[59 µM]	5.2%	-6.0	30.6%	0.0	-30.3%
C=CCNc1nc(S(=O)Cc2ccc(C)cc2)nc2c1CCCC2 (centres undefined)	9.8%	-6.7%	-0.6	54.3%	3.1	-1.9%
Cc1ccc(S(=O)(=O)Nc2cc(C)c(O)cc2C)cc1	50.1µM*	-16.1%	4.9	22.8%	-19.7	-21.1%
CNC(=O)CCCN1C(=O)c2ccccc2Sc2ncccc21	-9.7%	6.4%	7.4	24.8%	8.5	1.3%
COc1cc2c(cc1OC)[C@@H]1O[C@](CCCCN3C(=O)c4ccccc4C3=O)(C2)Oc2cc(C)n(-c3ccccc3)c(=O)c21	.	.	.	.	.	8.9%[22.9 µM]
Cc1cc2c(s1)c1cnn(Cc3cccc(Cl)c3)c(=O)c1n2C	.	-32.2%	.	.	.	.
O=C(O)c1ccc(N=N/C(=N\Nc2ccc(C(=O)O)cc2)c2ccccc2)cc1	?	50.1µM*	?	?	-22.0	28.2µM*
Cc1ccc(C(=O)NNc2c3ccccc3nc3ccccc23)cc1	17.8µM*	-34.5%	?	-12.6%	?	?
CC(C)c1ccc(NC(=O)c2ccc(NS(C)(=O)=O)cc2)cc1	14.3%	-6.0%[11.4 µM]	9.9	37.2%	.	-19.1%
Cc1ccc(NCC(=O)c2ccccc2)cc1Cl	-39.6%[59 µM]	-7.5%	1.9	26.2%	2.4	11.1%
CCOC(=O)Nc1ccc2c(CNC(C)c3ccccc3OC)cc(=O)oc2c1 (centres undefined)	-10.3%	-21.4%	-6.5	3.0%	-21.8	-9.9%
CC1CN(CCOc2ccc([N+](=O)[O-])cc2)CC(C)O1 (centres undefined)	2.51µM*	6.31µM*	10.0	?	9.3	?
COc1cc(/C=C2\SC(c3ccc(C)cc3)=NC2=O)cc(OC)c1O	?	56.2µM*	-14.7	12.6µM*	?	35.5µM*
CC(=O)N1CCN(C(=S)c2ccc(Cl)cc2)CC1	25.1µM*	-6.6%	1.6	?	9.9	40.8%
CC1(C2(O)CCCCC2)NCCc2ccccc21 (centres undefined)	31.6µM*	0.891µM*	-3.9	70.8µM*	4.5	35.5µM*
COc1cccc(C2c3c(ncn(-c4ccccc4C#N)c3=N)Oc3ccc4ccccc4c32)c1 (centres undefined)	.	56.2µM*	.	.	.	.
O=C1c2ccccc2C(=O)N1CN(C(=O)COc1ccccc1)c1ccc(F)cc1	-21.0%	-10.3%	-1.7	35.2%	3.4	-1.1%
CCOc1ccc(CN2CCNC(=O)C2CC(=O)NCCc2ccccn2)cc1 (centres undefined)	56.2µM*	-6.2%	-0.5	46.4%	0.0	-4.2%
Cn1c(CSCc2ccc(Cl)cc2Cl)n[nH]c1=S	.	-29.1%	0.9	3.4%	3.3	-7.1%
COc1ccc(/C=C/C(=O)c2ccc(C)c([N+](=O)[O-])c2)cc1O	44.7µM*	?	6.5	-21.8%	22.8	?
Brc1ccc2nc(C3CCCCC3)c(Cc3ccsc3)n2c1	.	.	1.5	.	-0.1	.
